Compounds with a hit are over-represented: about 7.9% of the library has one in this group of screens.
Marburg entry inh: blocks Marburg virus binding to or entry into cells; Marburg virus pseudotyped entry inhibition, cell reporter; Potency, µM (doses to about 37.8 µM), for the others: at the highest dose activity change, negative = inhibition, actives largely listed as inhibitors; 300,000 compounds, 1.8% hits; AID 540276; calls by dose curve; tested in HEK293 cells; further: potency means the concentration at half of the fitted maximal effect
FMDV antiviral: foot and mouth disease virus antiviral activity; 410,000 compounds, 1.2% hits; FMDV antiviral cell-based qHTS; Potency, µM (doses to about 57.9 µM), for inactives: at the top dose activity change, negative = inhibition, usual class: inhibitors; calls by dose curve; tested in HEK293T cells; further: read-out not given here; potency means the concentration at half of the fitted maximal effect; nearly all actives have a fitted effect of over 45% in size
LASV entry inh: Lassa virus entry inhibition. Lassa virus pseudotype entry inhibition, cell reporter. Potency, µM (doses to about 37.9 µM), without a hit: at the top dose activity change, negative = inhibition, usual class: inhibitors. 300,000 compounds, 1.2% hits; calls by dose curve; tested in HEK293 cells; further: potency means the concentration at half of the fitted maximal effect; nearly all actives have a fitted effect of over 50% in size
HCV inhibitor: HCV inhibition | Potency, µM (titrated, usually from 41.8 µM), without a hit: at the top dose activity change, negative = inhibition, actives largely listed as inhibitors | 340,000 compounds, 3.4% hits | AID 651820 | Huh7.5.1 HCVcc-Cre infection, luciferase reporter, 44 h; active means well fitted inhibition curve with a large enough effect; inconclusive means small, poorly fitted or top-dose-only effect, or another doubt; inactive means no such curve, though single readings can be large or run the other way; further: potency means the concentration at half of the fitted maximal effect
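Cells seeded at 1,000/well and cultured 4 h, then compounds added followed by HCVcc-Cre virus (~0.5 moi). After 44 h further culture, luciferase substrate was added, plates held 15 min at room temperature, and luminescence read for 15 sec.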
HCMV inh: human cytomegalovirus inhibition | activity change, negative = inhibition, % at 57.5 µM | AID 1259415 | 410,000 compounds, 4.5% hits | HFF cells, HCMV-luciferase reporter, 72 h; stronger effect = lower value; in the data active means activity change below about -60%; inconclusive means no clear call, values can overlap the other calls; inactive means above about -39%
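HFF cells seeded 16 h at 37C, treated with compounds, infected with luciferase-reporter HCMV at MOI 1 PFU/cell; luciferase read at 72 h post infection, normalized to buffer-only and Salinomycin controls.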
The depositor's hits bear a star; ? = inconclusive; nt = not tested or not shown; [ ] = dose if it differs, or a comment. On the % scale 0 is the no-effect control and ±100 the full control effect.

SMILES	Marburg entry inh	FMDV antiviral	LASV entry inh	HCV inhibitor	HCMV inh
Cn1cc(CNCc2ccccc2OCC(O)CN2CCc3ccccc3C2)cn1 (configuration not stated)	?	6.2%	-2.2%	11.2µM*	-39.9
Nc1c(C(=O)NCc2ccco2)c2nc3ccccc3nc2n1CCN1CCCCC1	8.2µM*	nt	-2.3%	?	-68.0*
N#CC1(C#N)CC(C=O)=C(N)C1(C#N)CC(=O)C12CC3CC(CC(C3)C1)C2 (configuration not stated)	?	22.4µM*	?	8.3%	-1.8
Cc1ccc(-c2cc(-c3ccccc3)no2)c(O)c1	?	?	5.01µM*	9.3%	3.2
O=C(CCCn1ccc2cc(S(=O)(=O)N3CCCC3)ccc21)NCc1ccc(Cl)cc1	nt	?	?	nt	-86.8*
COc1ccc(CCNC(=O)c2ccc3ccccc3n2)cc1	?	46.2%	?	11.0%	36.3
Cc1ccc(C)c(-n2nnnc2SCC(=O)c2ccc3c(c2)NC(=O)CO3)c1	?	?	?	?	-83.9*
OCCCCNCc1ccc(OCc2ccc(Cl)cc2Cl)cc1	5.8µM*	nt	?	6.31µM*	-14.5
c1ccc(COc2cccc(-c3cc4nc(NCCc5ccncc5)ccn4n3)c2)cc1	nt	0.0%	nt	nt	9.1
Cc1ccn2c(=O)c(C(=O)NCCc3ccc(S(N)(=O)=O)cc3)c(O)nc2c1	?	-0.2%	nt	nt	-4.5
N=c1c[n+](CC23CC4CC(CC(C4)C2)C3)[n-]o1	0.6%[46.1 µM]	-11.8%	-8.2%	6.3%	-74.9*
Cc1ccc2oc(/N=C(\N)NC(=O)C(C)(C)C)nc2c1	?	35.5µM*	?	-69.0%	-90.0*
O=C(CN1CCN(c2ccccn2)CC1)N1c2ccccc2CCc2ccccc21	-22.7%	-26.4%	-14.9%	-22.4%	-19.5
O=C(NNC1=NC2(CCCC2)Cc2ccccc21)c1ccncc1	5.3%[14.2 µM]	-10.6%	-8.8%	20.1%	64.7
FC(F)(F)c1cc(C(F)(F)F)c2ccc(N/N=C/c3ccccc3)nc2n1	-3.4%	-9.0%	17.2%	2.9%	18.4
COc1ccc(/C=N/NC(=O)c2ccc(N)cc2)cc1Cn1cc([N+](=O)[O-])cn1	7.94µM*	-17.5%	?	?	-5.0
O=C(NCc1ccco1)/C(=C/C=C\c1ccccc1)NC(=O)c1ccc(Br)o1	?	35.1%	?	-13.3%	-69.1*
COc1ccc(NS(=O)(=O)c2ccc(N3CCOCC3)c(NC(=O)c3ccccc3Cl)c2)cc1	?	67.1%	1.64µM*	?	-12.9
Clc1ccc(-c2nc(-c3ccccn3)no2)cc1Cl	2.91µM*	nt	?	1.3%	65.6
COC(=O)[C@@]12OC[C@]34[C@H]([C@@H](O)[C@@H]1O)[C@@]1(C)C(=O)C(O[C@@H]5OC(CO)[C@@H](O)[C@@H](O)[C@@H]5O)=C[C@@H](C)[C@@H]1C[C@H]3OC(=O)[C@H](OC(=O)/C=C(\C)C(C)(C)OC(C)=O)[C@@H]24 (some centres not stated)	nt	0.0%	nt	11.2µM*	nt
O=c1cc(-c2ccccc2)c2ccc3c(c2o1)CN(Cc1cccc(Cl)c1)CO3	1.7%[46.1 µM]	-10.9%	4.0%[46.1 µM]	nt	-12.5
Cc1cc(NC(=O)Nc2cc(Cl)sc2Cl)no1	-10.8%	8.9%	9.2%	?	nt
Cc1ccc(O)c(C(=O)c2cc(C(=O)NCCC(C)C)c(=O)n(CCC(C)C)c2)c1	?	-8.8%	-0.2%[46.1 µM]	10µM*	7.0
Cc1ccccc1-[n+]1c(-c2ccccc2)cc(-c2ccccc2)cc1-c1ccccc1	nt	10µM*	nt	?	-96.2*
O=C(CN1CCN(C(=O)CNC(=O)c2ccc(-c3ccccc3)cc2)CC1)Nc1ccccc1Cl	nt	28.2µM*	nt	nt	?
SMILES	Marburg entry inh	FMDV antiviral	LASV entry inh	HCV inhibitor	HCMV inh
CCc1nc2ccc(C(=O)Nc3ccc(NC(C)=O)cc3)cn2c1N(C)C(=O)Cc1ccccc1	nt	-7.1%	nt	nt	11.4
COc1ccc(NC(=O)CSc2n[nH]c(C)c2[N+](=O)[O-])cc1	nt	0.3%	nt	33.0%	-30.1
CC(C)CN1CCCC2(CCN(C(=O)c3ccco3)CC2)C1	nt	-21.7%	nt	nt	nt
COc1ccc(OC)c(S(=O)(=O)N2CCC(n3c(C)nc4cccnc43)CC2)c1	nt	0.0%	-0.5%[46.1 µM]	nt	3.8
CCOC(=O)c1ccccc1NC(=O)N1CCN2CCCCC2C1 (configuration not stated)	nt	-0.1%	-6.9%[46.1 µM]	nt	6.7
O=C(CN1CCCCCCC1)Nc1cccc(Cl)c1Cl	nt	-3.5%	nt	-2.7%	-65.4*
Cc1cc(Oc2c(C(F)(F)F)oc3c(CN4CCC(C)CC4)c(O)ccc3c2=O)cc(C)c1Cl	?	-20.1%	11.5%[46.1 µM]	nt	9.1
CCOCc1c(C(=O)N2CCN(CCOc3ccc(Cl)cc3)CC2)oc2ccccc12	?	?	?	5.62µM*	-23.9
O=C(N/N=C/c1sc(=O)n(Cc2ccc(Br)cc2)c1Cl)c1ccco1	?	-20.7%	?	?	-92.1*
CCCCc1nc(NCCNC(=O)c2ccccc2)c(C#N)c2c1CSC(C)(C)C2	?	?	?	?	-103.9*
O=C(Nc1ccc(Oc2cccnc2)cc1)C1CCCCN1Cc1ccc(CO)o1 (configuration not stated)	-2.1%	-0.9%	-21.0%	-9.5%	-8.5
CN(C)CCCN(C(=O)c1ccc(S(=O)(=O)N2CCc3ccccc3C2)cc1)c1nc2c(F)cccc2s1	-29.5%[46.1 µM]	-15.7%	-11.2%[46.1 µM]	?	13.9
Cc1cccc(NC(=O)c2ccc(C(=O)Nc3cccc(C)c3C)cc2)c1C	nt	-0.2%	21.6%[46.1 µM]	nt	14.1
Cc1ccccc1CSCCNC(=S)Nc1ccccc1	?	25.7%	-24.0%	?	-82.7*
Cc1cccc(/N=C/c2ccccn2)n1	nt	3.1%	nt	41.2%	20.2
CCCCc1nc(Cl)c(C#N)c2c1CSC(C)(C)C2	nt	?	nt	?	-25.9
NC1(C(=O)O)CCCc2ccc(N(CCCl)CCCl)cc21 (configuration not stated)	10µM*	-3.1%	?	?	-63.0*
COc1cccc(CNC(=O)C2Cc3cc(S(=O)(=O)N4CCCCCC4)ccc3N2C(C)=O)c1 (configuration not stated)	nt	-14.0%	12.7%[46.1 µM]	nt	21.3
Cc1ccc(N=Nc2ccc(O)c3ncccc23)cc1C	nt	41.0%	nt	?	-98.1*
CN(C)CCN(CC1CCCN(Cc2ccccc2F)C1)C(=O)Cc1ccccc1F (configuration not stated)	nt	-2.4%	nt	?	-23.8
COc1ccc(OC)c(CCNC(=O)CN2C(=O)CCSc3ccccc32)c1	1.4%[46.1 µM]	7.9%	4.4%[46.1 µM]	-19.3%	-24.1
COc1ccc(O)c(-c2c(-c3ccc(Cl)cc3)n[nH]c2C)c1	16.6%	?	2.6%	-3.9%	1.2
Cc1noc(C)c1S(=O)(=O)Nc1ccccc1N1CCOCC1	-6.2%	-6.3%	?	8.9%	-9.4

Bioassay records as filed in PubChem.
